# Bioassay records as filed in PubChem.
# Most compounds without a hit are left out; they make up all but 2.3% or so of the library.
# PP1 counter: PP1-alpha (human) inhibition in PP5 counter-screen; actives 0.9% (n = 320,000); inhibition, % at 6.7 µM; P62136; purified PP1alpha, OMFP fluorescence;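 active means inhibition above the mean inhibition of all tested compounds plus 3 SD, computed separately for each screening campaign, cut at about 15% in these data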
# Target sequence (P62136 whole entry, looked up): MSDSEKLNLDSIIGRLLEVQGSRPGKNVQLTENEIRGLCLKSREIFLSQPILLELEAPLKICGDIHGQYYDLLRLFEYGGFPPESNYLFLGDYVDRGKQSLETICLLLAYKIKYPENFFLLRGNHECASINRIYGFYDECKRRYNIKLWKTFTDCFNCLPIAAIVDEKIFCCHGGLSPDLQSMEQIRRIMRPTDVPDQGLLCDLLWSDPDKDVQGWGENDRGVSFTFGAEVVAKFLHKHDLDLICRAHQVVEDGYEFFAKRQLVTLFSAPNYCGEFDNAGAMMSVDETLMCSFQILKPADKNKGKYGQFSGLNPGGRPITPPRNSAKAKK
# bovine MsrA act: activators of bovine methionine sulfoxide reductase A. purified bovine MsrA, absorbance read-out. activation, % at 10.6 µM. actives 0.3% (n = 360,000). AID 602163; in the data active means activation above about 7.5%
# EBNA-1 inhibitor: blocks EBNA-1 binding to DNA; EBNA-1 DNA binding, fluorescence polarization; AID 1950; inhibition, % at 14.8 µM; actives 0.34% (n = 300,000); in the data active means inhibition above about 28%
# MsrA inhibitor: inhibits bovine methionine sulfoxide reductase A; actives 0.75% (n = 360,000); purified bovine MsrA, absorbance read-out; inhibition, % at 15.5 µM; AID 651718; in the data active means inhibition above about 4.5%
# ZTA counter: ZTA (EBV) inhibition in EBNA-1 counter-screen; P03206; inhibition, % at 11 µM; actives 0.15% (n = 320,000); ZTA-DNA binding, fluorescence polarization; in the data active means inhibition above about 33%
# Target sequence (P03206 whole entry, looked up): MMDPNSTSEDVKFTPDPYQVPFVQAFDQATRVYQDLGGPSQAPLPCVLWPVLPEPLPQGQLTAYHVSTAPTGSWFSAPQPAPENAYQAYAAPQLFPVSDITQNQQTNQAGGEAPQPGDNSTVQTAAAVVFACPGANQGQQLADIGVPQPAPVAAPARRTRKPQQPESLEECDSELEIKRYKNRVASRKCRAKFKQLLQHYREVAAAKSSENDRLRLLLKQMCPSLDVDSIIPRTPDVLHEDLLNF
# PP5 inh: PP5 (human) phosphatase inhibition; P53041; purified PP5c, OMFP substrate fluorescence; inhibition, % at 6.7 µM; actives 0.18% (n = 320,000); AID 1987;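 active means inhibition above the campaign's mean inhibition across all tested compounds plus 3 SD, cut at about 9.5% in these data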
# MsrA act confirm: bovine methionine sulfoxide reductase A activation confirmed | purified bovine MsrA, absorbance read-out | shares compounds with bovine MsrA act | actives 12% (n = 1,000) | AID 602270 | activation, % at 10.6 µM; in the data active means activation above about 4%;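 further: enzyme coupled to thioredoxin and thioredoxin reductase with NADPH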
# A number is an active result; 0 = inactive; - = not tested or not shown.
SMILES,PP1 counter,bovine MsrA act,EBNA-1 inhibitor,MsrA inhibitor,ZTA counter,PP5 inh,MsrA act confirm
COCc1[nH]nc2c1C(c1ccc3c(c1)OCO3)N(c1ccc(OC)cc1)C2=O (configuration not stated),-,-,-,0,-,-,-
COc1ccc(/C=C2/SC(=O)N(CCC(=O)Nc3ccc(S(=O)(=O)Nc4nccs4)cc3)C2=O)cc1,0,0,0,0,0,0,-
O=C(NC(=S)NNC(=O)c1ccccc1[N+](=O)[O-])c1ccc(Br)cc1,0,10.0,0,0,0,0,0
CC(=O)Nc1cc(OC(=O)c2ccco2)cc(OC(=O)c2ccco2)c1,0,0,0,0,0,0,-
Cc1cccc(-c2n[nH]c(=S)n2/N=C/C=C/c2ccco2)c1,0,0,0,0,0,0,-
Cc1ccccc1S(=O)(=O)NC(=O)C1(C)CCN1C(=O)Cc1ccc(C(C)(C)C)cc1 (configuration not stated),-,0,-,0,-,-,-
CC(=O)N1CCc2cc(N=NC3=C(O)CCCC3=O)ccc21,0,8.7,0,0,0,0,0
CC(=O)OCCn1c2nc(=O)[nH]c(=O)c-2nc2cc(C)c(C)cc21,-,12.6,-,0,-,-,16.0
O=C(O)c1cc(-c2ccccc2)n(-c2ccccc2C(=O)O)n1,0,0,0,0,0,0,-
NC1=C(Br)C(=O)c2ccccc2C1=O,0,9.7,0,0,0,0,9.4
COc1ccc(-c2noc(CSc3nnc(-c4ccncc4)n3-c3ccc(F)cc3)n2)cc1OC,0,17.9,0,0,0,0,0
CCc1ccc(C(O)(C(C)C)C(CN2CCOCC2)c2ccccc2)cc1 (configuration not stated),-,8.1,-,0,-,-,0
c1ccc(-n2cnc3cc(NCc4ccco4)ccc32)cc1,0,9.5,0,0,0,0,0
COc1ccc(C(=O)N/N=C/c2cccnc2)cc1,0,0,0,0,0,0,-
Oc1ccc(CN2CCCCC2)c2cccnc12,0,0,0,0,0,0,-
CN(CCc1cnn(C)c1)Cc1nc(Cc2ccccc2)no1,0,10,0,0,0,0,0
Cc1ccc(C)c(NS(=O)(=O)c2cc(C(=O)N3CCc4ccccc4C3)ccc2Cl)c1,0,8.2,0,0,0,0,0
C#CCn1c(=NC(=O)CN2C(=O)CCC2=O)sc2cc(S(N)(=O)=O)ccc21,0,0,0,0,0,0,-
COc1cc([N+](=O)[O-])ccc1NC(=O)NCC1CCN(Cc2ccc(Cl)cc2)CC1,0,21.6,0,0,0,0,0
O=C(Cc1ccccc1)N/N=C/c1ccc([N+](=O)[O-])s1,0,7.9,0,0,0,0,0
CCOC(=O)c1ccc(NC(=O)c2cc(F)c(F)cc2Cl)cc1,0,8.7,0,0,0,0,0
CN(C)/C=C/C(=O)c1ccc(Br)cc1,0,0,0,0,0,0,-
CN1C(=O)C(C)(C)c2cc(S(=O)(=O)N3CCCC(C(=O)NCc4ccccc4Cl)C3)ccc21 (configuration not stated),0,0,0,0,0,0,-
O=C(Nc1cc(Cl)ccc1-n1cncn1)c1cc(F)c(F)c(F)c1F,0,0,0,0,0,0,-
CCOC(=O)c1ccc(NC(=O)CCc2nc(-c3ccc(Cl)cc3)no2)cc1,0,0,0,0,0,0,-
SMILES,PP1 counter,bovine MsrA act,EBNA-1 inhibitor,MsrA inhibitor,ZTA counter,PP5 inh,MsrA act confirm
CCN(CC)S(=O)(=O)c1cc(NC(=O)COC(=O)CCC(=O)c2cccs2)ccc1C,0,8.4,0,0,0,0,0
CCOC(=O)C1=C(C)N(C)C(=O)NC1c1c(C)nn(-c2ccc(C)cc2)c1Cl (configuration not stated),0,13,0,0,0,0,0
O=c1c2c(nc3cc(-c4ccc(Cl)cc4)[nH]n13)CCS2,0,0,0,0,0,0,-
Cc1cccc(NS(=O)(=O)c2cc(C(=O)N3CCc4ccccc4C3)ccc2Cl)c1C,0,0,0,0,0,0,-
COc1cccc(C(c2sc3ncnn3c2O)N2CC(C)OC(C)C2)c1 (configuration not stated),0,8.1,0,0,0,0,0
COc1ccc(/C=N/Nc2nnc(C)n2N)cc1OC,0,9.0,0,0,0,0,0
O=C(NCCO)c1cccc(Nc2nc(-c3ccccc3)c3cc(Cl)ccc3n2)c1,0,16.9,0,0,0,0,0
Cc1ccc(-c2nnc(SCC(=O)N3CC(C)CC(C)C3)o2)cc1C (configuration not stated),0,0,0,0,0,0,-
CSCCC(=O)Nc1nc(-c2ccccn2)cs1,-,0,-,0,-,-,-
CC1(C(=O)Nc2ccccc2)CCN1C(=O)Cc1ccc(-c2ccccc2)cc1 (configuration not stated),-,14.2,-,0,-,-,5.2
O=C(C(=O)N1CCN(S(=O)(=O)c2ccccc2)CC1)c1cccc(C(F)(F)F)c1,-,-,-,0,-,-,-
CCN1CCN(C(=O)NS(=O)(=O)c2ccc(C)cc2)CC1,-,0,-,0,-,-,-
O=C(O)c1ccc(-n2cccn2)nc1,0,0,0,0,0,0,-
CC(C)c1[nH]nc2c1C(c1cccc(C(F)(F)F)c1)NC2=O (configuration not stated),-,-,-,0,-,-,-
CCOc1ccc(-c2nnc(-c3cccnc3)o2)cc1OCC,0,9.2,0,0,0,0,0
Cc1ccc(S(=O)(=O)Nc2cccc(-c3ccc4nnc(C)n4n3)c2)s1,0,20,0,0,0,0,0
Cc1ccc2cc(C#N)c(N3CCCN(S(=O)(=O)c4ccccc4)CC3)nc2c1,0,8.7,0,0,0,0,0
O=C(Cn1ncc2c1-c1ccccc1OC2)N(Cc1ccco1)C1CCCCC1,0,7.7,0,0,0,0,0
Cc1nn(CCC(=O)NNC(=S)Nc2cccc(Cl)c2)c(C)c1[N+](=O)[O-],0,11,0,0,0,0,0
O=C1c2ccccc2-c2c1cccc2C(=O)N(CCO)CCO,0,11.7,0,0,0,0,0
O=c1[nH]nc(SCc2ccccc2)c(=O)[nH]1,0,0,0,0,0,0,-
COc1ccc(CN2C(=O)C(CC(C)C)Nc3ncnc(N4CCOCC4)c32)cc1 (configuration not stated),0,0,0,0,0,0,-
Brc1ccccc1OCCN1CCOCC1,0,9.5,0,0,0,0,0
Cc1ccnc(NC(=O)CNC(=O)c2ccccc2Br)c1,0,0,0,0,0,0,-
CC(=O)N(Cc1ccccc1)c1nccs1,-,-,-,0,-,-,-
CCC(=O)NC(c1cccs1)c1ccc2cccnc2c1O (configuration not stated),0,0,0,0,0,0,-
CC(C)[C@H](NC(=O)c1ccco1)C(=O)N1CCC[C@H]1C(=O)NCc1ccccc1,-,-,-,0,-,-,-
Cc1cccc(-n2c(C)c(C)c3c(N)ncnc32)c1,0,0,0,0,0,0,-
CCc1nn(CC(=O)NCCCN(C)Cc2ccccc2)c(=O)c2cc3sc(C)cc3n12,0,0,0,0,0,0,-
CN(C)S(=O)(=O)c1cccc(NC(=S)NC(=O)c2ccco2)c1,-,11,-,0,-,-,0
